Reference: PubChem BioAssay (NCATS)
Several values for one entry are separate records, joined by “and”; a condition that tells them apart may be missing. Identical values can stand only once. Records with an inconclusive call do not appear. A call without a number means that no potency is given here. Some structures have more than one record in an assay (separate samples or runs), and their calls can disagree. Activity calls are given as the source filed them. Calls follow the shape of the dose curve; as a rule, active = well fitted inhibition curve with a large enough effect; inconclusive = small, poorly fitted or top-dose-only effect; inactive = no such curve, though single readings can be large or run the other way.
Potency is read from the fitted curve at half-maximal effect.

The molecules below were run against M-phase phosphoprotein 8 (Homo sapiens) (UniProt Q99549) (assay: qHTS Validation Assay for Inhibitors for MPP8 Chromodomain Interactions with Methylated Histone Tails (AID 488949; also: nearly all actives have a fitted effect of over 55% in size; as to activity change, negative = inhibition: top concentration of the series differs between compounds)). Conditions: AlphaScreen MPP8 binding to H3K9me3 peptide; series mostly up to 57.1 µM; activity change, negative = inhibition: at the top concentration.
Sequence of M-phase phosphoprotein 8 (Homo sapiens) (Q99549 whole entry, looked up): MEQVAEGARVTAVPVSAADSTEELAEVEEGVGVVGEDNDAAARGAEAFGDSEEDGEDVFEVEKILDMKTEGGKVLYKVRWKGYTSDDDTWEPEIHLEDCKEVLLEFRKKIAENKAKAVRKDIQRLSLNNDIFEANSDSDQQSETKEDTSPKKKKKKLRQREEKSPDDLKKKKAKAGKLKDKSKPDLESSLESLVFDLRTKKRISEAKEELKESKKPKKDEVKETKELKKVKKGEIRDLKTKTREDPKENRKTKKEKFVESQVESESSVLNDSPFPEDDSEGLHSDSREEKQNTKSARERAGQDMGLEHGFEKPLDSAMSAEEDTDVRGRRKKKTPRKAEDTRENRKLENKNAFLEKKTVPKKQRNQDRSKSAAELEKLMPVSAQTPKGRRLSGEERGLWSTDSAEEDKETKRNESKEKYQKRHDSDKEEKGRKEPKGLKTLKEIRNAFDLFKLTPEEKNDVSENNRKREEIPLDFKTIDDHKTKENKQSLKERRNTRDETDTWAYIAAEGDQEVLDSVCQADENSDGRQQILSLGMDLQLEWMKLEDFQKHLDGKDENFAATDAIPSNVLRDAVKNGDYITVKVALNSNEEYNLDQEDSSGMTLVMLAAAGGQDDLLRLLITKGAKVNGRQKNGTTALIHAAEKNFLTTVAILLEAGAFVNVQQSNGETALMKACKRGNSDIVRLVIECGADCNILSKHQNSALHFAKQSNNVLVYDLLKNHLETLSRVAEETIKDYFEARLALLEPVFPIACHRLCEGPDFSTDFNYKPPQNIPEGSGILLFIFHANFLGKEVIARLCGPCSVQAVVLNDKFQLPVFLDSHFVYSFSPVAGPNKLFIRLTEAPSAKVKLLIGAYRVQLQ
Source text: As our understanding of epigenetics expands, it is becoming clear that players in this field are potential targets for drug development. This area of epigenetic therapy has established applications for the treatment of cancer and neurological diseases. We have been involved in this field for a number of years and have performed high-throughput screens to identify the first small molecule inhibitors of protein methyltransferases. These methyltransferases target multiple substrates, and thus regulate many arms of an epigenetic pathway. The methylation of different substrates often generates docking sites for effector proteins that harbor binding domains (chromo, tudor, PHD, MBT and ANK repeats). It has been proposed that the binding sites generated for different proteins by these post-translational modifcations mediate downstream effects on chromatin. Consistent with this theory, di- and tri-methylation of histone H3K9 facilitates the binding of heterochromatin protein HP1. The HP1 protein harbors a chromodomain that is responsible for the methyl-dependent interaction between HP1 and lysine 9 of histone H3. HP1 was first described in flies as a heterochromatin associated protein that can regulate gene silencing. It harbors a chromodomain that binds H3K9me3. In addition, it harbors a chromoshadow domain that interacts with a large number of proteins that are involved in heterochromatin formation and gene repression. There are three highly related HP1 isoforms. All three variants are associated with pericentric heterochromatin and it is not clear whether they have specific or redundant functions. MPP8 is also involved in the repression of gene in euchromatic regions (unpublished data) and like HP1 its chromodomain binds H3K9me3. MPP8 harbors an ankyrin repeat region that is likely involved in binding and recruiting interacting proteins with transcriptional repressive function, much like the chromoshadow domain of HP1 does. We hypothesize that by inhibiting specific protein-protein interactions we will be able to develop compounds that block a single arm of an epigenetic pathway. The specificity attained by blocking a single protein-protein interaction will be far greater than that attained by blocking the enzyme that regulates one of many interactions. Low-affinity protein-protein interactions (Kd in the single- to double-digit micromolar range) such as those discussed here have been very difficult to assay by traditional techniques such as fluorescence polarization or fluorescence resonance energy transfer. We have developed a sensitive chemiluminescence-based assay (Quinn, et al. 2009), which serves as the starting point for this project. The following is a validation assay to identify lead compounds that can block methyl-dependent protein-protein interactions (specifically MPP8), which can be used as probes to analyze these methyl-driven interactions and perhaps even developed into targeted epigenetic therapies. Assay Provider: Mark T. Bedford, MD Anderson Screening Center PI: Austin, C.P. Screening Center: NIH Chemical Genomics Center [NCGC]
To each well, 2 uL of MPP8 protein (final 50 nM) and 1 uL biotinylated histone peptide trimethylated at Lys9 [b-H3(1-18)K9me3] (final 50 nM) was added in 1x PBS buffer, pH 7.4, containing 0.01% Tween-20 using a nanoliter dispenser. Formation of a protein-peptide complex proceeded at room temperature for 30 min. A Kalypsys pin-tool was employed to transfer 23 nL of library compound solution in DMSO to each well. Aurintricarboxylic acid (ATA) was used as an intraplate control with a 12-point titration in duplicate. Following a 30 min incubation of the protein-peptide complex with compounds at room temperature, a mixture of 40 ug/mL each streptavidin-coated donor and nickel chelate acceptor AlphaScreen beads (final 10 ug/mL) was added in a 1 uL dispense for a final volume of 4 uL. Plates were incubated protected from the light for 30 min at room temperature. […]
For C=CCN1CCc2c(cc(O)c(O)c2Cl)C(c2ccccc2)C1 (stereo not given), the Potency was 39.8 µM (active) and inactive. With CC[C@@H]1Cc2cc(O)ccc2C2=C1c1ccc(O)cc1C[C@H]2CC the Potency was 35.5 µM (active) and inactive. With N[C@H]1CONC1=O the Potency was “inactive”. For O=c1[nH]ccc2c(O)cccc12, the Potency was “inactive”. CC(=O)/C(C)=N/O was tested, and the Potency was “inactive”. For O=C(O)c1cccnc1C(=O)O, the Potency was “inactive”. In the case of CCC1(O)CC2CN(CCc3c([nH]c4ccccc34)[C@@](C(=O)OC)(c3cc4c(cc3OC)N(C)C3[C@]45CCN4CC=C[C@@](CC)([C@@H](OC(C)=O)[C@]3(O)C(=O)OC)[C@H]45)C2)C1 (stereo not given in full), the “activity change, negative = inhibition” value is reported as -5.99% (inactive). In the case of CCn1c(=O)[nH]c2cc(Cl)c(Cl)cc21, the Potency is reported as “inactive”. Nc1nc2[nH]c(=O)cnc2c(=O)[nH]1 was tested, and the Potency was “inactive”. With CC(=O)O[C@H]1CC2(C)[C@@H](C[C@@H](O)[C@H]3[C@@]4(C)CC[C@@H](O)[C@@H](C)[C@@H]4CC[C@@]32C)C1=C(CCC=C(C)C)C(=O)O (stereo not given in full) the Potency was “inactive”. For N=C(N)SCCN, the Potency was “inactive”. In the case of CC(C)[C@@H]1CC[C@@H](C)C[C@@H]1P(=O)(c1ccccc1)c1ccccc1, the “activity change, negative = inhibition” value is reported as -4.64% (inactive). With CCCCCC[C@@H]([C@@H](C)O)n1cnc2c(N)ncnc21 the Potency was “inactive”. CC(N)(Cc1ccc(O)c(O)c1)C(=O)O (stereo not given) was tested, and the Potency was 79.4 µM (active) and 2.38 µM (active). With CC(=O)SC1CC2=CC(=O)CC[C@]2(C)C2CC[C@@]3(C)C(CC[C@@]34CCC(=O)O4)C12 (stereo not given in full) the “activity change, negative = inhibition” value was 3.88% (inactive). c1ccc2nc(C3=NCCN3)ccc2c1 was tested, and the “activity change, negative = inhibition” value was 8.15% (inactive). In the case of NC[C@@H]1O[C@H](c2ccccc2)Cc2c1ccc(O)c2O, the “activity change, negative = inhibition” value is reported as -8.84% (inactive). CC1CNCCN1S(=O)(=O)c1cccc2cnccc12 (stereo not given) was tested, and the Potency was “inactive”. For COC(=O)[C@H](NC(=O)c1cc(-c2ccccc2)nc2ccccc12)c1ccccc1, the Potency was “inactive”. For Nc1ccc(-c2nc3ccc(-c4nc5ccc(N)cc5[nH]4)cc3[nH]2)cc1, the Potency was 44.7 µM (active) and 26.7 µM (active). For N#CC(C#N)=C(N)/C(C#N)=C/c1ccc(O)cc1, the “activity change, negative = inhibition” value was -7.23% (inactive). For CCN(CC)CCCCCCCCOC(=O)c1cc(OC)c(OC)c(OC)c1, the Potency was “inactive”. In the case of OC[C@H]1O[C@H](n2cnc3c(N[C@H]4CCC[C@@H]4O)ncnc32)[C@H](O)[C@@H]1O, the “activity change, negative = inhibition” value is reported as 4.8% (inactive). In the case of C/C(=C\c1ccc(C(=O)O)cc1)c1ccc2c(c1)C(C)(C)CCC2(C)C, the Potency is reported as “inactive”. For NC(=O)CNCCC(c1ccccc1)c1ccccc1, the Potency was “inactive”. With O[Si](CCCN1CCCCC1)(c1ccc(F)cc1)C1CCCCC1 (stereo not given) the Potency was “inactive”. For Nc1ncnc2c1nc(Sc1ccc(Cl)cc1)n2[C@H]1OC2COP(=O)(O)O[C@@H]2C1O (stereo not given in full), the “activity change, negative = inhibition” value was -1.09% (inactive). In the case of Oc1cc2c(cc1O)C(c1ccccc1)CNCC2 (stereo not given), the “activity change, negative = inhibition” value is reported as -5.39% (inactive). NC1C=CC=C(C(=O)O)C1 (stereo not given) was tested, and the Potency was “inactive”. With O=C(O)c1cc2cc(F)ccc2[nH]1 the Potency was “inactive”. For Cn1cc(C(=O)OCC2CCN(CCNS(C)(=O)=O)CC2)c2ccccc21, the Potency was “inactive”. In the case of COc1cc(N)c(Cl)cc1C(=O)OCCN1CCCCC1, the Potency is reported as “inactive”. For CCSC(=N)N, the Potency was “inactive”. c1ccc(C(NCCNC(c2ccccc2)c2ccccc2)c2ccccc2)cc1 was tested, and the “activity change, negative = inhibition” value was 18.3% (inactive). O=[N+]([O-])c1cccc2c(Br)[nH]nc12 was tested, and the “activity change, negative = inhibition” value was 9.45% (inactive). For O=C(O)C1CCNCC1, the Potency was “inactive”. CCCCCC(O)CCCC(=O)O (stereo not given) was tested, and the Potency was “inactive”. N#CC(=C(\N)Sc1ccccc1N)/C(C#N)=C(/N)Sc1ccccc1N was tested, and the “activity change, negative = inhibition” value was -4.79% (inactive). With COc1ccccc1N1CCN(CCCCN2C(=O)c3ccccc3C2=O)CC1 the Potency was “inactive”. In the case of N#Cc1cc2nc(O)c(O)nc2cc1[N+](=O)[O-], the “activity change, negative = inhibition” value is reported as 17.4% (inactive).
